From PubChem BioAssay (NCI)
Compounds without any hit were thinned out: in the full panel of roughly 83,000, 20% have a hit.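 Interpretation: 100, growth as untreated; towards 0, rising growth inhibition; 0, no net growth; 0 to -100, cell death. Compounds scoring below 10 were considered active.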 Calls of active or inactive are those of the source.

tested on: NCI/ADR-RES ovarian; assay: NCI-60 one-dose screen, 48 h (100 = growth as untreated, 0 = no growth, -100 = all killed); conditions: 10 µM unless noted
Description: Growth inhibition of the NCI/ADR-RES human […] tumor cell line is measured as a screen for anti-cancer activity. Cells are grown in 96 well plates and exposed to the test compound for 48 hours. Compounds are tested at a single concentration, which is 10^-5 M for most compounds. The reported endpoint is percent growth (GI% or GIPRCNT), where numbers from 0 - 100% represent growth inhibition, and numbers from -100% - 0 represent cell death. For example, a value of 40 represents 60% growth inhibition. A value of 0 means no net growth occurred over the course of the experiment. A value of -40 indicates 40% of cells at the beginning of the experiment died by the end of the experiment. A value of -100 means all cells are dead at the end of the experiment.
NCI-60 Human Tumor Cell Lines Screen was performed using the standard one-dose NCI protocol, which is described in more detail at https://dtp.cancer.gov/discovery_development/nci-60/default.htm.
Compounds with GIPRCNT values below 10 were considered active. Activity score was based on GIPRCNT using the following formula: […]
Score is 0 for GIPRCNT values of 100 or above, 50 for GIPRCNT values of 0, and 100 for GIPRCNT values of -100.

| Structure (SMILES) | growth |
| --- | --- |
| CC/C(=C(/c1ccc(Cl)cc1)c1ccc(OCCN)cc1)c1ccccc1 | 99.9% (inactive) |
| Clc1cccc(/C=N/Nc2nc(N/N=C/c3cccc(Cl)c3)nc(N3CCOCC3)n2)c1 | 61.8% (inactive) |
| CC1(C)CC[C@]23CC[C@]4(C)[C@H](CC[C@@H]5[C@@]6(C)CC[C@H](N)C(C)(C)[C@@H]6CC[C@]54C)[C@H]2[C@H]1OC3 | 2.93% (active) |
| COc1ccc(-c2c(C(N)=O)c(N)n(Cc3nc4ccccc4[nH]3)c(=O)c2C#N)c(OC)c1 | 102% (inactive) |
| Fc1cc(F)cc(NNC(=S)c2ccccc2)c1 | 55.2% (inactive) |
| O=C1[C@@H]2Cc3c([nH]c4ccccc34)[C@H](c3ccc(Cl)cc3)N2C(=O)CN1C1CCN(Cc2ccccc2)CC1 | 52.6% (inactive) |
| O=C1/C(=C/C=C/c2ccco2)SC(=S)N1Cc1ccccc1 | 99.8% (inactive) |
| CN1CCN(CCCCCC(=O)Nc2nc(-c3cccc(NS(=O)(=O)c4cccc5c(N(C)C)cccc45)c3)cs2)CC1 | 94.1% (inactive) |
| CCCN1C=C/C(=C\C(=O)n2ccc3ccccc32)c2ccccc21 | 88.7% (inactive) |
| NCCNC(=O)c1cccc(COc2ccccc2NC(=O)c2cc(Br)c(Br)[nH]2)c1 | 96.7% (inactive) |
| CCCCCCCCCCCC(=O)NC(C)(C)C(=O)N1CCCC1C(=O)NC(C)(C)C(=O)NC(C)(C)C(=O)N1CCCC1C(=O)NC(C)(C)C(=O)NC(C)(C)C(=O)N1CCCC1C(=O)NC(C)C(=O)NCCC(=O)NC(C)C(=O)NC(C)(C)C(=O)NC(C)(C)C(=O)NC(C)(C)C(=O)NCCC(=O)NC(C)(C)C(=O)NC(C)(C)C(=O)NC(C)(C)C(=O)NC(C)C(=O)NCCC(=O)O (stereo not given) | -80.9% (active) |
| O=C(CSc1nc2ccccc2c(=O)n1-c1ccc(Cl)c(Cl)c1)Nc1ccc(S(=O)(=O)Nc2ccc(Cl)nn2)cc1 | 99.8% (inactive) |
| Cc1ccc2c(n1)C(=O)C(Cl)=C(Nc1cc(C(F)(F)F)cc(C(F)(F)F)c1)C2=O | 99.7% (inactive) |
| Cn1cc(-c2nnc(N)nc2-c2c[nH]c3ccc(F)cc23)c2cc(Br)ccc21 | 15.2% (inactive) |
| Cc1ccc(S(=O)(=O)c2nc(-c3ccc(F)cc3)oc2S(C)(=O)=O)cc1 | 92% (inactive) |
| CN1CCN(c2ccc(Nc3nc(NCCCNS(=O)(=O)c4cccc(F)c4)c4sccc4n3)cc2)CC1 | 70.8% (inactive) |
| Nc1nc(=O)n([C@H]2C[C@H](O)[C@@H](CO)O2)cc1C=O | 9.49% (active) |
| CCCCCCOC(=O)c1cc(-c2ccc(F)cc2)nc2ccccc12 | 96.1% (inactive) |
| C1=CC(c2nn3c(-c4ccccc4)nnc3s2)=Cc2ccccc2O1 | 85.2% (inactive) |
| C#CCOc1ccccc1/C=N/Nc1nc(-c2ccc(Cl)cc2)cs1 | 94.2% (inactive) |

| Structure (SMILES) | growth |
| --- | --- |
| Brc1ccc(-c2cc(-c3ccc4c(c3)OCCO4)n[nH]2)s1 | 6.64% (active) |
| Cc1[nH]c(C(=O)Nc2ccc(S(=O)(=O)N3CCCCC3)cc2OCCOCCOCCOCCOCCOCCOCCOCCOCCOc2cc(S(=O)(=O)N3CCCCC3)ccc2NC(=O)c2[nH]c(C)c3c2CCCCC3=O)c2c1C(=O)CCCC2 | 85.3% (inactive) |
| Fc1cccc(Cl)c1/C=N/Nc1nc(N/N=C/c2c(F)cccc2Cl)nc(N2CCCCC2)n1 | 15.2% (inactive) |
| CCc1cc(O)ccc1Nc1cc(-c2ccc(-n3cccn3)cc2)[nH]n1 | 63.8% (inactive) |
| C#Cc1nc(/C=C/C(=O)NO)cs1 | -6.26% (active) |
| COc1ccc(Cn2cc(C#N)c(N)c2C(C)=O)cc1 | 104% (inactive) |
| O=C(CSc1nc2ccccc2c(=O)n1-c1ccc(S(=O)(=O)Nc2ccc(Cl)nn2)cc1)Nc1ccc(S(=O)(=O)Nc2ccc(Cl)nn2)cc1 | 103% (inactive) |
| O=C(/C=C/c1cc(Cl)ccc1Cl)Nc1ncc(Cc2ccc(Cl)cc2)s1 | -5.33% (active) |
| COc1ccc([C@H]2C(=O)N(c3cc(OC)c(OC)c(OC)c3)[C@@H]2c2ccc(OC)c(O)c2)cc1 | 10.4% (inactive) |
| Cc1ccc(NC(=O)/C=C/c2ccc(OCCCOc3ccc4c(C)cc(=O)oc4c3)cc2)cc1 | 52.5% (inactive) |
| O=C(CCCCCCNC(=O)c1csc(Br)n1)NO | 9.08% (active) |
| Oc1[nH]c2ccc(Cl)cc2c1N=Nc1nc(N=Nc2c(O)[nH]c3ccc(Cl)cc23)nc(N2CCOCC2)n1 | 98.1% (inactive) |
| O=C(CCCCCCN1CC(=O)N2[C@@H](c3ccccc3Br)c3[nH]c4ccccc4c3C[C@H]2C1=O)NO | 83.7% (inactive) |
| C#CCN(C)CCCOc1ccc(NC(=O)CCCCCCC(=O)NO)cc1Cl | 65.4% (inactive) |
| COc1ccc2[nH]cc(-c3nc(N)nnc3-c3cn(C)c4ccc(Br)cc34)c2c1 | 64.3% (inactive) |
| O=C(/C=C/c1ccccc1Cl)Nc1ncc(Cc2cc(Cl)ccc2Cl)s1 | 17.9% (inactive) |
| CCOC(=O)c1c(NC(=O)c2ccc(C(F)(F)F)cc2)sc2c(CN3CCN(C)CC3)c(O)ccc12 | -63.2% (active) |
| CCCCc1nc2c(N)nc3ccccc3c2n1Cc1ccc(OC)cc1 | 59.2% (inactive) |
| COc1cc(/C=N\NC(=O)c2ccc3nc(-c4ccc(Br)cc4)[nH]c3c2)cc(OC)c1OC | 95.9% (inactive) |
| C#Cc1nc(/C=C\CCCCCCC(=O)NO)cs1 | 13.1% (inactive) |
